{
  "source": "paper PMC7862700",
  "about": "“An all-to-all approach to the identification of sequence-specific readers for epigenetic DNA modifications on cytosine”",
  "assay_in_all_cases": "DAPPL (digital affinity profiling via proximity ligation, sequencing); 10 mM Tris-HCl pH 7.5, 50 mM NaCl, 1 mM DTT, 4% glycerol, room temperature, 30 min; GST-TFs on glutathione beads, 16-mer random dsDNA library, 0.1% formaldehyde crosslink after washing; high values mean tight binding",
  "key": {"[1]": {"target": "T1, FEV (Homo sapiens, UniProt Q99581 1-238)", "T1 sequence": "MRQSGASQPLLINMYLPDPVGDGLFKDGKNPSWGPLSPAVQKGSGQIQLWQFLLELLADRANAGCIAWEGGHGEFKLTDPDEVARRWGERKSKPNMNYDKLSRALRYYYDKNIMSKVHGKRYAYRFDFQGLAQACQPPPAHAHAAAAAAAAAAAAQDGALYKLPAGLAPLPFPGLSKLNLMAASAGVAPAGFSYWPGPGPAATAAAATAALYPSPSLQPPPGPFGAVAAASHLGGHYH", "details": "protein: recombinant; tags: N-terminal GST; dsDNA, one strand shown", "how_it_was_run": "(§1)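 A tag-only sample was pooled with DNA-barcoded human transcription factors that had been expressed in yeast as GST fusions and captured on glutathione beads. The pools were incubated for 30 min at room temperature with 200 nmole of a random double-stranded 16-mer DNA library in Tris/NaCl/DTT/glycerol buffer, then washed, crosslinked with 0.1% formaldehyde, proximity-ligated (BsaI/T4 ligase, 1 h, 37 °C), PCR-amplified and sequenced on an Illumina NextSeq500. Binding signal is each hexamer's read frequency for a factor divided by its frequency for the tag-only sample.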"}, "[2]": {"target": "ETV5 (Homo sapiens, UniProt P41161 1-510)", "sequence (P41161 whole entry)": "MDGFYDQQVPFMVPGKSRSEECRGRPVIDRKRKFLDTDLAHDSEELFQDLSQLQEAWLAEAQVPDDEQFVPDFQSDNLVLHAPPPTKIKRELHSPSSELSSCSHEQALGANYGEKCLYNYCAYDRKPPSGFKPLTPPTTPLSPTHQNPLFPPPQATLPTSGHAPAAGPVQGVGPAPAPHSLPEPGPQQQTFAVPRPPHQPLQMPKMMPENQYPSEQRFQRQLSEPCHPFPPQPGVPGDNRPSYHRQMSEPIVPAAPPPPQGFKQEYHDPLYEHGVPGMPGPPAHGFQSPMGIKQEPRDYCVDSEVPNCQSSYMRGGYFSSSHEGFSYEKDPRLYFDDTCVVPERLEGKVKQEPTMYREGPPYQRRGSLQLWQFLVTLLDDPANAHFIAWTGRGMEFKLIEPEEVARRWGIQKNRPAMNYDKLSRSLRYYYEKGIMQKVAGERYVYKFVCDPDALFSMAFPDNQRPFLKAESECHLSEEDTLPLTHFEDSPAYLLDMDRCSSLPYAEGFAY", "details": "protein: recombinant; tags: N-terminal GST; dsDNA, one strand shown", "how_it_was_run": "as §1"}, "[3]": {"target": "HSF1 (Homo sapiens, UniProt Q00613 1-529)", "sequence (Q00613 whole entry)": "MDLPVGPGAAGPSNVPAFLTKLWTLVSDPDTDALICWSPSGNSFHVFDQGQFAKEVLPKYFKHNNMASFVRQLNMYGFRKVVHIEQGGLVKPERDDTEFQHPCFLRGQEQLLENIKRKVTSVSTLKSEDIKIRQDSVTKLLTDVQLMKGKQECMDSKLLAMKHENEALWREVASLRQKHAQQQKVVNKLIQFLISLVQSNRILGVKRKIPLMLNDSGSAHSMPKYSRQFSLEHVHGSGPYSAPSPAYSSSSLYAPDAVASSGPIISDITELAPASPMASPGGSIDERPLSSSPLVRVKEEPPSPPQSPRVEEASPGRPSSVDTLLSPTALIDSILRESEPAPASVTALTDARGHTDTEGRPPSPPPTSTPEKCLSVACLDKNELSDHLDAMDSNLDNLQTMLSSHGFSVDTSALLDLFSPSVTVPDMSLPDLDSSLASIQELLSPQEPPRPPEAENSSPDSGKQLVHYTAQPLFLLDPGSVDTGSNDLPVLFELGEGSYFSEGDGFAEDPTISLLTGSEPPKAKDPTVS", "details": "protein: recombinant; tags: N-terminal GST; chain copies: 3; dsDNA, one strand shown", "how_it_was_run": "as §1"}, "[4]": {"target": "T2, SPIC (Homo sapiens, UniProt Q8N5J4 1-248)", "T2 sequence": "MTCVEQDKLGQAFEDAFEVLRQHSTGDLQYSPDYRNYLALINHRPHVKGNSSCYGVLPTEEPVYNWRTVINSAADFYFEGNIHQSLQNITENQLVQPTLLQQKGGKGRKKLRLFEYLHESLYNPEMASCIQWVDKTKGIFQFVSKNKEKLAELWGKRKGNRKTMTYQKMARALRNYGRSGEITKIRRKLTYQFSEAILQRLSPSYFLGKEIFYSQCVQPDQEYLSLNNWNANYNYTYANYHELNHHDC", "details": "protein: recombinant; tags: N-terminal GST; dsDNA, one strand shown", "how_it_was_run": "as §1"}, "[5]": {"target": "ELF4 (Homo sapiens, UniProt Q99607 1-663)", "sequence (Q99607 whole entry)": "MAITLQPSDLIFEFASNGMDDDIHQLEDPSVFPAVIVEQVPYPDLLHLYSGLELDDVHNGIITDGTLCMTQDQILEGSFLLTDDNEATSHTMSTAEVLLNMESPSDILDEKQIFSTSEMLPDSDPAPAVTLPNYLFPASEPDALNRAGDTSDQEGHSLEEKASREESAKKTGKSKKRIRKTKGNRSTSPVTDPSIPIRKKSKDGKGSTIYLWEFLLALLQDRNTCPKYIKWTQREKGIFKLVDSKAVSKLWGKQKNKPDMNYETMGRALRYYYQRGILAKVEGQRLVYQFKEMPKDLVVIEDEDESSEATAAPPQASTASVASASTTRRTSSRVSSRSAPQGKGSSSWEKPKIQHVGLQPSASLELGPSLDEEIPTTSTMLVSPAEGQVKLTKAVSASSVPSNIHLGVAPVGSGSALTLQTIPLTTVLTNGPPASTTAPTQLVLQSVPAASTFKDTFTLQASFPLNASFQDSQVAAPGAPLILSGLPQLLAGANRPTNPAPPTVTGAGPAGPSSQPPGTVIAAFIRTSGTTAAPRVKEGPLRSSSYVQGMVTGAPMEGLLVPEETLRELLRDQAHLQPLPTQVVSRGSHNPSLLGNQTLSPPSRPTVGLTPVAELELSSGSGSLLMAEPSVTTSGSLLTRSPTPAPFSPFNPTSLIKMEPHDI", "details": "protein: recombinant; tags: N-terminal GST; dsDNA, one strand shown", "how_it_was_run": "as §1"}, "[6]": {"target": "T3, ELK4 (Homo sapiens, UniProt P28324-2 1-405)", "T3 sequence": "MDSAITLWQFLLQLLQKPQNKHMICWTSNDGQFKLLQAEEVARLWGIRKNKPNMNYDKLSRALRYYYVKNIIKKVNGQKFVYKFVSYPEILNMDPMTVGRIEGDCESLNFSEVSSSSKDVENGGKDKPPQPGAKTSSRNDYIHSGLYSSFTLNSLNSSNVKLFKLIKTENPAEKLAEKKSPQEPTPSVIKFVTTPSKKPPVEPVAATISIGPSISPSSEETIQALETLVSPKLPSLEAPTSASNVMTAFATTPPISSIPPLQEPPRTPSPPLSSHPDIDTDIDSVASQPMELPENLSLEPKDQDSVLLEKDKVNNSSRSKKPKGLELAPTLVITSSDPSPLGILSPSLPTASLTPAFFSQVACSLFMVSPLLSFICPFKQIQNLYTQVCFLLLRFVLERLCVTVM", "details": "protein: recombinant; tags: N-terminal GST; dsDNA, one strand shown", "how_it_was_run": "as §1"}, "[7]": {"target": "T4, ETV2 (Homo sapiens, UniProt O00321 1-342)", "T4 sequence": "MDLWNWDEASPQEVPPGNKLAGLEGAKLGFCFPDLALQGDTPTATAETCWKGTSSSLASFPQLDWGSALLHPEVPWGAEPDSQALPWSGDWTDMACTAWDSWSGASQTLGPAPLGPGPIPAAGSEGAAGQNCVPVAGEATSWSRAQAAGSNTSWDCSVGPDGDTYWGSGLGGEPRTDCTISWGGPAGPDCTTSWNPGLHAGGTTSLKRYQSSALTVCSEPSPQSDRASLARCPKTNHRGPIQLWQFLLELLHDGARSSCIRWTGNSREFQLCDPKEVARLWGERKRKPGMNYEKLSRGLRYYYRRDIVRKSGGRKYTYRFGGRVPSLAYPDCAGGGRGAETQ", "details": "protein: recombinant; tags: N-terminal GST; dsDNA, one strand shown", "how_it_was_run": "as §1"}, "[8]": {"target": "T5, ELF3 (Homo sapiens, UniProt P78545 1-371)", "T5 sequence": "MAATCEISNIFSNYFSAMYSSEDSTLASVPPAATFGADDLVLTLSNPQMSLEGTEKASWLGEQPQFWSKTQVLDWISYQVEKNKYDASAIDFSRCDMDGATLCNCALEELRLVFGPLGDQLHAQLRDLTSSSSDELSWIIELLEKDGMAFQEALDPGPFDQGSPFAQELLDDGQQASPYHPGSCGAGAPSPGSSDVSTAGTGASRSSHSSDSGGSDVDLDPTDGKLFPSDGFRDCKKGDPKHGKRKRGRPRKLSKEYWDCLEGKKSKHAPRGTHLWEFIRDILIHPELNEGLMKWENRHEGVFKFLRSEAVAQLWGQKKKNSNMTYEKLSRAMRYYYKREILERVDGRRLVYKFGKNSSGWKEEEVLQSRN", "details": "protein: recombinant; tags: N-terminal GST; dsDNA, one strand shown", "how_it_was_run": "as §1"}, "[9]": {"target": "CRX (Homo sapiens, UniProt O43186 1-299)", "sequence (O43186 whole entry)": "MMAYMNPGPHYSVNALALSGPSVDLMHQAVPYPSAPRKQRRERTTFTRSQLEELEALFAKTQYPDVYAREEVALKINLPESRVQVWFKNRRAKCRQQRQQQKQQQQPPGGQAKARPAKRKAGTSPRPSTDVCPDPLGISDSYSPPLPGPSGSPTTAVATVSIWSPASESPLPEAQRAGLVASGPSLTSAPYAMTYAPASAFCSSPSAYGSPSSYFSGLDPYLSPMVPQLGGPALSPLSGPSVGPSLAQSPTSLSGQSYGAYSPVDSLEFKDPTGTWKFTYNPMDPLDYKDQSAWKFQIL", "details": "protein: recombinant; tags: N-terminal GST; dsDNA, one strand shown", "how_it_was_run": "as §1"}, "[10]": {"target": "ETV1 (Homo sapiens, UniProt P50549 1-477)", "sequence (P50549 whole entry)": "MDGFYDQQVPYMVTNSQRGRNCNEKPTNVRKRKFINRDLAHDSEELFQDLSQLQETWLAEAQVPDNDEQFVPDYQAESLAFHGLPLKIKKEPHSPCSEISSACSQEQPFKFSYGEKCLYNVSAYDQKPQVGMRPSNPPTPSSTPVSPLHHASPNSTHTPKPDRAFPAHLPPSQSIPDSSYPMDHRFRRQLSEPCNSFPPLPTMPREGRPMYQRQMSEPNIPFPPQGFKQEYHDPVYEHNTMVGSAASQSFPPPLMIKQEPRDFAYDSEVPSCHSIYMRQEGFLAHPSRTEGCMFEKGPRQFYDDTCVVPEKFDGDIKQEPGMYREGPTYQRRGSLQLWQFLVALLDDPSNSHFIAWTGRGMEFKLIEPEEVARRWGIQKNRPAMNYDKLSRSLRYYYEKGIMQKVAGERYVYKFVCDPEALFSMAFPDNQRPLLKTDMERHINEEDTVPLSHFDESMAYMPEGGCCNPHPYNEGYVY", "details": "protein: recombinant; tags: N-terminal GST; dsDNA, one strand shown", "how_it_was_run": "as §1"}},
  "data": [
    {"sequence": "TAAATC", "values": [
      {"measurement": "binding signal", "setting": "[1]", "value": "1.21 fold enrichment (6-mer frequency, TF over GST control)"},
      {"measurement": "binding signal", "setting": "[2]", "value": "1.23 fold enrichment (6-mer frequency, TF over GST control)"},
      {"measurement": "binding signal", "setting": "[3]", "value": "1.9 fold enrichment (6-mer frequency, TF over GST control)"},
      {"measurement": "binding signal", "setting": "[4]", "value": "1.2 fold enrichment (6-mer frequency, TF over GST control)"},
      {"measurement": "binding signal", "setting": "[5]", "value": "1.3 fold enrichment (6-mer frequency, TF over GST control)"},
      {"measurement": "binding signal", "setting": "[6]", "value": "1.27 fold enrichment (6-mer frequency, TF over GST control)"},
      {"measurement": "binding signal", "setting": "[7]", "value": "1.12 fold enrichment (6-mer frequency, TF over GST control)"},
      {"measurement": "binding signal", "setting": "[8]", "value": "1.2 fold enrichment (6-mer frequency, TF over GST control)"},
      {"measurement": "binding signal", "setting": "[9]", "value": "2.81 fold enrichment (6-mer frequency, TF over GST control)"},
      {"measurement": "binding signal", "setting": "[10]", "value": "1.26 fold enrichment (6-mer frequency, TF over GST control)"}
    ]}
  ]
}
